dFosB activator: mouse delta FosB homodimer activation | purified delta FosB, TAMRA-CDK5 oligo fluorescence polarization; percent of positive-control signal above neutral wells | activation, % at 25 µM | hit rate 0.99% among 340,000;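 active means mean activation above about 17%, with every replicate also reaching it, limit read from the data, passing the limit was not always enough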
NCF1 inh: blocks human p47phox regulatory protein of NADPH oxidases; P14598; p47phox/p22phox peptide binding, fluorescence polarization, 2 h; inhibition, % at 24.7 µM; hit rate 0.53% among 220,000; AID 1274;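 active means inhibition above about 30%, limit read from the data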;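 further: 0% = p47phox with labelled peptide and 100% = labelled peptide alone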
Target sequence (P14598 whole entry, looked up): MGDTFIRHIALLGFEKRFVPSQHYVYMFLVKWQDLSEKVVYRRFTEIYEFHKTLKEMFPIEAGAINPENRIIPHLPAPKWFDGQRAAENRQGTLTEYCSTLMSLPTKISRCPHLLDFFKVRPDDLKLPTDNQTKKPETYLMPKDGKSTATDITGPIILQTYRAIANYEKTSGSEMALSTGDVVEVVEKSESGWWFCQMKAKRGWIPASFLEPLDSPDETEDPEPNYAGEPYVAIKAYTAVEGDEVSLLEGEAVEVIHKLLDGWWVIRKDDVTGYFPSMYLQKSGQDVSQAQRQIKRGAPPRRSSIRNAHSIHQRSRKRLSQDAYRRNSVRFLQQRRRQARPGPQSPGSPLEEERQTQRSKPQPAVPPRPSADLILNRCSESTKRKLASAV
14-3-3 Bad inh: disrupts binding of bovine 14-3-3 zeta to phospho-Bad peptide | P63103 | hit rate 0.71% among 220,000 | inhibition, % at 21.7 µM | TR-FRET 14-3-3zeta/Dy647-pBad peptide displacement, 1 h;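 active means inhibition above about 70%, limit read from the data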;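 further: 0% = full 14-3-3 plus peptide FRET controls and 100% = background without 14-3-3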
Target sequence (P63103 whole entry, looked up): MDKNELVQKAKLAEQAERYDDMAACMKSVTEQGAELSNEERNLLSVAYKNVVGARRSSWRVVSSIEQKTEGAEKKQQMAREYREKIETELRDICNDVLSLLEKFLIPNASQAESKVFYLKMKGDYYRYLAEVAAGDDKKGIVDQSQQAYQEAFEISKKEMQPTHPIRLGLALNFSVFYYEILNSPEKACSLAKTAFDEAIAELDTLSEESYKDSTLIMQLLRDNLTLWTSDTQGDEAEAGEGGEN
HMGR II inh: blocks class II HMG-CoA reductase of Enterococcus faecalis; purified E. faecalis HMGR, NADPH absorbance 340 nm kinetic; inhibition, % at 10 µM; hit rate 0.41% among 190,000;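 active means inhibition above a set limit, the median over all tested compounds plus 3 SD, cut at about 9.5% in these data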;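 further: enzyme runs in reverse so mevalonate oxidation gives rising NADPH absorbance; 0% = complete reaction with DMSO and 100% = background rate lacking mevalonate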
Active calls of the source: *; x = no result shown; [ ] = remark or other dose. Sampled rows, rich in hits. Any-hit rate of the full collection: about 1.9%.

SMILES	dFosB activator	NCF1 inh	14-3-3 Bad inh	HMGR II inh
C=CC(=O)Nc1cccc(Nc2nc(N[C@H]3CC[C@H](N(C)C)CC3)nc3c2ncn3C(C)C)c1	22.0*	x	x	x
COc1ccc(-c2nc(CC(=O)O)cs2)cc1OC	x	2.0	81.2*	-7.4
O=c1c2ccccc2oc2c1ccc1ccccc12	-33.2	x	x	x
OC(CN1CCOCC1)c1ccc(F)cc1 (stereo not drawn)	-8.4	-3.2	26.7	-6.7
COc1ccc(C(=O)Oc2cccnc2)cc1OC	-7.6	-10.4	73.1*	-1.1
N#Cc1c2c(c(-c3ccccc3Cl)[nH]c1=S)CCCC2	-10.3	-8.7	-17.5	24.1*
COCCCNCCCCOc1c(Cl)cc(C)cc1Br	-3.9	-2.1	79.2*	-6.0
O=C(O)c1cc(-c2ccc(-c3c(-c4ccc5c(c4)OCO5)noc3-c3ccsc3)cc2)nc2ccccc12	-11.1	x	x	x
Cc1ccccc1NC1=C/C(=N\S(=O)(=O)c2cccs2)c2ccccc2C1=O	-6.5	13.8	7.1	-2.0
c1ccc2c(c1)oc1c(NCCN3CCOCC3)ncnc12	-5.8	-5.4	57.9	2.9
Cc1ccc(NC(=O)Cn2ncc3c([nH]c4ccccc43)c2=O)cc1Cl	55*	x	x	x
Nc1nc(NCCCN2CCOCC2)nc(Nc2ccccc2F)c1[N+](=O)[O-]	25.3*	-16.6	-17.0	x
O=C(N/N=C/c1ccncc1)c1cc([N+](=O)[O-])cc([N+](=O)[O-])c1O	-8.2	0.7	89.4*	-0.8
Nc1ccc(-c2nc3ccc(N)cc3o2)cc1	-10.2	-2.4	2.2	-0.3
Cc1cccc(-c2nc3c(c(SCC(=O)N4CCCC4)n2)COC(C)(C)C3)c1	-18.7	x	x	x
CC(C)(C)c1ccc(-c2nnc(SCC(=O)c3ccc4c(c3)OCCO4)o2)cc1	-5.8	-9.2	87.1*	3.5
CC(C)N1C(=O)/C(=C\c2nc3ccccc3c(=O)n2-c2ccccc2)c2ccccc21	-7.8	0.2	21.2	0.0
CCOC(=O)c1c(N)sc(C(=O)OCCOC)c1C	-11.1	-0.2	9.9	12.7*
CNc1nc(-c2ccccc2)nc(-c2ccccc2)c1C#N	-9.1	-5.1	-3.5	-4.7
O=C(/C=C/c1ccc2c(c1)OCO2)c1ccc[nH]1	-0.3	81.2*	-2.4	0.1
O=C(COc1ccc(F)cc1)Nc1ccc2c(c1)OCCO2	-3.8	x	x	x
CS(=O)(=O)Nc1ccc(-c2nnc3n2CCCCC3)cc1	-3.0	x	x	x
CCn1cc(S(=O)(=O)Nc2ccc3c(c2)OCCO3)cn1	0.9	-0.9	-10.9	-4.4
CCCCOc1ccc(-c2nc(-c3cccnc3)no2)cc1	-5.2	-2.5	160.4*[fluorescence artefact?]	-4.5
Cc1c(N=C2NC(=O)/C(=C/c3cccc([N+](=O)[O-])c3)S2)c(=O)n(-c2ccccc2)n1C	x	-5.3	-23.3	5.0
SMILES	dFosB activator	NCF1 inh	14-3-3 Bad inh	HMGR II inh
CCCOC(=O)c1cc(-c2ccc(/C=C3/C(=O)N(C)C(=O)C(C#N)=C3C)o2)ccc1Cl	-11.4	x	x	x
COc1ccc(O)c(/C=N/NC(=O)c2c(C)nnn2-c2nonc2N)c1	47.4*	12.0	10.6	2.2
Cc1ccc(NC(=O)NN(C)c2c(Cl)c(Cl)nn2C)cc1	-3.5	-3.0	1.9	-4.6
COc1ccc(/C=C/c2ccccc2)cc1[C@H]1[C@@H]2C=CCC[C@@]2(C)C(=O)N1Cc1ccccc1	6.8	-10.5	-3.0	x
COc1cccc(C2c3[nH]c4ccccc4c3C[C@H]3C(=O)N(C4CCN(Cc5ccccc5)CC4)CC(=O)N23)c1 (stereo partly drawn)	37.8*	x	x	x
CCCOc1ccc2c(c1)C(=NN=C(N)N)c1cc(OCCC)ccc1-2	34.6*	x	x	x
O=C(CNC(=S)N(CCCN1CCOCC1)Cc1cccs1)NC1CC1	-0.2	-12.4	-23.7	-1.2
N#Cc1ccccc1S(=O)(=O)N1CCN(C(=O)CN2CCCSc3ccccc32)CC1	-11.1	x	x	x
Cc1cccc2nc(-c3ccccc3)nc(N[C@@H](CO)c3ccccc3)c12	-1.0	-19.2	76.0*[fluorescence artefact?]	-5.6
c1ccc2c(CSc3nnc(-c4ccncc4)o3)cccc2c1	-13.1	-9.6	78.0*	0.2
CN(C)CCCN(C(=O)c1ccc(S(=O)(=O)N2CCc3ccccc3C2)cc1)c1nc2ccc(F)cc2s1	68.7*	x	x	x
O=C(O)CCCCCCC1C(=O)NC(=O)N1CCC(O)C1CCCCC1 (stereo not drawn)	-4.4	-15.2	-7.0	16.6*
Cc1cccc(N=Nc2c(C)c(C#N)c(O)[nH]c2=O)c1	0.4	78.7*	-9.2	-2.6
CCOc1cc(/C=C2/NC(=O)N(CC(=O)Nc3cccc(C)c3)C2=O)ccc1OC	-6.3	19.6	-0.4	-5.4
COc1cc2ccc3c(CCN(C)C)cc(OC)c(OC)c3c2cc1OC	-1.8	x	x	x
CC1CCc2c(sc3nc(SCC(=O)NCc4ccco4)nc(N)c23)C1 (stereo not drawn)	-15.1	-10.5	-11.8	-1.8
Cc1ccc(CNC(=O)c2ccc(N3CCC4(CC3)CC(c3cccc(Br)c3)=NO4)c(NC(=O)c3ccc(Br)cc3)c2)cc1	9.3	x	x	x
O=C(NCc1cccnc1)Nc1ccc(F)cc1F	5.4	-8.0	87.4*	0.8
COc1cc(CNCCCN2CCOCC2)ccc1OCC(=O)NC(C)(C)C	-6.8	2.5	6.8	-5.7
CCN1CCN(CCOc2ccc(Br)cc2C)CC1	-7.4	4.3	88.9*	-3.6
Cc1ccc(S(=O)(=O)N2CCCC(C(=O)NCc3ccco3)C2)cc1Cl (stereo not drawn)	-21.5	-15.2	1.6	12.5*
Cc1cc(C(=O)N2CCCC(N3CCN(c4cccc(Cl)c4)CC3)C2)no1 (stereo not drawn)	-4.6	x	x	x
Cc1c(NS(=O)(=O)c2cccc([N+](=O)[O-])c2)c(=O)n(-c2ccccc2)n1C	-2.2	x	x	x
Cc1cc(C)c(C)c(C(=O)CSc2nnc(-c3ccc4[nH]c(C)c(C)c4c3)o2)c1C	-8.5	-14.9	72.9*	5.7
Cc1ccccc1C(=O)Nc1ccccc1-c1nnn(CC(=O)Nc2ccc3c(c2)OCCO3)n1	31.2*	-88.8	x	2.8
SMILES	dFosB activator	NCF1 inh	14-3-3 Bad inh	HMGR II inh
O=C(c1ccccc1)c1ccc2cc(O)ccc2c1	-6.5	x	x	x
CCC1CCCCN1CCCNC(=O)CN1C(=O)c2cccnc2Oc2ccc(Cl)cc21 (stereo not drawn)	-7.9	x	x	x
O=C(CN1C(=O)/C(=C2\SC(=S)N(C3CCS(=O)(=O)C3)C2=O)c2ccccc21)Nc1ccccc1 (stereo not drawn)	4.3	68.9*	81.3*[fluorescence artefact?]	-8.4
NNC(=O)C1CC1c1ccc(Cl)cc1 (stereo not drawn)	1.3	-9.7	-14.0	18.5*
O=C(Nc1ccc(C(F)(F)F)cc1)c1ccc(NC(=O)C2CCCO2)cc1 (stereo not drawn)	17.0*	x	x	x
CCOCCCNC(=O)CN1C(=O)CSc2ccccc21	-0.2	-2.7	-3.1	-3.9
CCOC(=O)c1ccc(NC(=O)CSc2nnc(-c3ccncc3)n2C)cc1	-10.1	-4.1	5.9	-10.1
Nc1c(C(=O)Nc2ccccc2)sc2nc(-c3ccco3)ccc12	-5.6	-14.1	76.1*[fluorescence artefact?]	2.8
c1ccc(CN2CCN(c3nc(NCc4ccco4)c4ccccc4n3)CC2)cc1	27.9*	6.8	37.2	-1.9
Cc1sc2ncnc(NCC(c3ccco3)N(C)C)c2c1C (stereo not drawn)	3.3	-12.0	81.9*	-3.7
O=C(Cn1c2ccc(F)cc2c2nc3n(c(=O)c21)CCS3)Nc1ccc(Cl)cc1F	21.0*	-79.0	25.3	-2.8
Cc1sc(NC(=O)c2ccco2)c(CN2CCCCC2)c1C	-8.1	-17.2	-6.3	-0.4
COc1cccc(NC(=O)N2CCCC2C(=O)NC(C)C)c1 (stereo not drawn)	-4.5	-16.1	-1.7	-1.6

Screening results deposited in PubChem BioAssay by several laboratories.
